Test results reported in PubChem BioAssay.

These molecules were tested against PEG-3 (UniProt Q6IN02) (assay: Peg3 promoter luciferase inhibitors, potency, dose response, cell-based, HeLa, CREF/GAPDH counter-screen panel (AID 624167)). Conditions: CREF/GAPDH counter-screens; HeLa PEG-Prom luciferase reporter, overnight, run 1, dose range 1, at 100 µM (top of the series) unless noted.
PEG-3, sequence (Q6IN02 whole entry, looked up): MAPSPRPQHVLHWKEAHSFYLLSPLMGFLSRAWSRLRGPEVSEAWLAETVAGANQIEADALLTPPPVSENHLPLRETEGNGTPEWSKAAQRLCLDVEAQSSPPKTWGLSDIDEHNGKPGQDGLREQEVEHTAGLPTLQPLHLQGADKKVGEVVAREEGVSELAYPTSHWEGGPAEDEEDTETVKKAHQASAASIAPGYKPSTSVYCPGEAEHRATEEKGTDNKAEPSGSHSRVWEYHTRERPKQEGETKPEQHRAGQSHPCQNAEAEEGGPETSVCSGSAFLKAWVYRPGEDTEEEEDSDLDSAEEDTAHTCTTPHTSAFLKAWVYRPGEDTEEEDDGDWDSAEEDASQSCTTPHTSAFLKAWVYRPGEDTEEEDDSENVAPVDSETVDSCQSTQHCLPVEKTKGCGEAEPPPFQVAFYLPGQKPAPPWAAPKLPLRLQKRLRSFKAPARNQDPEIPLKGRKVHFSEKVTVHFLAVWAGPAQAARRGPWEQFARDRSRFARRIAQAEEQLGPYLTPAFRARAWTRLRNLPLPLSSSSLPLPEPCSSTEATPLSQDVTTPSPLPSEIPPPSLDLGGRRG

Structure (SMILES)	inhibition
COc1ccc(CN(C)C(=O)c2cc(-c3ccccc3)nc3ccc(C)cc23)c(OC)c1OC	94.8%
Oc1[nH]c2ccc(Br)cc2c1N=NC(=S)Nc1ccc(F)cc1	89.9%
O=C1NC(Cc2ccc(O)cc2)c2nc3ccc(F)cc3c(=O)n2-c2cc3ccccc3cc21 (stereo unspecified)	100%
Cc1ccc(S(=O)(=O)N2CCCCC2)cc1C(=O)N(C)CC(=O)Nc1ccc(Cl)c(C(F)(F)F)c1	74.6%
COCC(C)n1c(C)cc(C(=O)COC(=O)c2cccn2C)c1C (stereo unspecified)	75.2%
COc1ccc(-c2cc(C(=O)N(C)Cc3ccccc3F)c3ccccc3n2)cc1OC	97.1%
COc1ccc(-n2ncc3c(N(C)C4CCCCC4)ncnc32)cc1	96.6%
O=C1CCC2S/C(=C/Nc3ccc(C(F)(F)F)cc3)C(=O)N12 (stereo unspecified)	87.1%
NC(=O)c1nsc(C(=O)N(c2ccccc2F)C(C(=O)NCc2ccccc2)c2ccc(O)cc2)c1N (stereo unspecified)	98.6%
CCCOC(=O)c1cccc(Nc2nc(-c3cccnc3)nc3ccccc23)c1	99%
Cc1cccc(/C=C2/Sc3ccc(C(=O)NCCN4CCCC4)cc3NC2=O)c1	99.2%
COC(=O)C1=C(C(=O)OC)C(C(=O)OC)C(C(=O)OC)C(C(=O)OC)(C(=O)OC)C(C(=O)OC)=C1C(=O)OC (stereo unspecified)	99%
COc1ccccc1CNC(=O)c1c(N)n(CCCN2CCOCC2)c2nc3ccccc3nc12	99.1%
COc1ccc(-c2cc(C(F)F)n3ncc(C(=O)n4ccnc4C)c3n2)cc1	99.6%
CN(C)CCNc1ncnc2c1sc1nc(N3CCCC3)c3c(c12)CC(C)(C)OC3	99.7%
N=c1c2c(-c3ccccc3)c(-c3ccccc3)n(Cc3ccccc3)c2ncn1CCO	96.4%
